Screening data as filed in PubChem BioAssay.
tim10-1 inh = growth inhibitors of tim10-1 mutant yeast | S. cerevisiae tim10-1 ts strain growth, BacTiter-Glo, 24 h | AID 463190 | 2.2% of 330,000 active | inhibition, % at 20 µM;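 active = inhibition of at least 40%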;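 note: mutant grown at 25 °C; 0% = DMSO wells with yeast and 100% = wells holding no yeast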
tim23-1 inh = inhibits growth of tim23-1 mutant yeast; S. cerevisiae tim23-1 growth, BacTiter-Glo luminescence, 24 h; inhibition, % at 20 µM; 1.3% of 330,000 active;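 active = growth inhibition of the mutant yeast at or above 50%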;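 note: temperature-sensitive mutant grown at 25 °C; plate controls were DMSO-treated mutant yeast for no effect and medium wells lacking yeast for full effect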
NALP3 yeast inh = blocks the NALP3 inflammasome reconstituted in yeast. Yeast reconstituted NLRP3/ASC/caspase-1, beta-gal luminescence, 24 h. inhibition, % at 10 µM. 0.39% of 330,000 active;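 active = inhibition of 50% or more; inactive = inhibition below 50%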;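 note: plate controls were induced DMSO wells for no effect and uninduced yeast grown without galactose for full effect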
NALP1 yeast inh = blocks the NALP1 inflammasome reconstituted in yeast; inhibition, % at 10 µM; S. cerevisiae NALP1/ASC/caspase-1 growth, X-gal OD620, 72 h; AID 2071; 0.61% of 280,000 active; in the data active = inhibition mostly above about 24%, no sharp cut-off; inactive = mostly below about 32%
TIM10 inh = growth inhibitors of TIM10 yeast strain; AID 463195; inhibition, % at 10 µM; S. cerevisiae TIM10 strain growth, BacTiter-Glo luminescence, 24 h; 1.4% of 330,000 active;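 active = inhibition of 40% or more at the single tested concentration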;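 note: wild-type TIM10 isogenic control strain grown at permissive 25 °C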
V-ATPase pHluor = yeast V-ATPase proton transport regulation by pHLuorin; S. cerevisiae, pHLuorin cytosolic pH fluorescence; response, % at 10 µM; 0.37% of 350,000 active; AID 504577; in the data active = response mostly above about 7.3%, no sharp cut-off; inactive = mostly below about 5.4%; note: actives read high
NALP3 confirm = NALP3 inhibition confirmation in yeast; yeast expressing human NALP3, luminescence; shares compounds with NALP3 yeast inh; 81% of 1,300 active; inhibition, % at 10 µM; AID 435006; in the data active = inhibition above about 48%
Casp1-ASC yeast = caspase-1-ASC yeast counter-screen hit; shares compounds with NALP3 yeast inh; yeast expressing Caspase-1-ASC, luminescence counter screen; inhibition, % at 10 µM; 66% of 1,000 active; AID 488784
NALP3 yeast rt = yeast NALP3 inhibition, confirmed on retest | AID 488794 | 53% of 1,000 active | yeast expressing human NALP3, luminescence read-out | inhibition, % at 10 µM | shares compounds with NALP3 yeast inh
Numbers without * were called inactive; x = no result given. In the library only some 4.2% were active in any assay of this set; here they are far more common. Cut-off read from the data, not from the text of the source, unless noted: active = inhibition above about 50%; inactive = the rest.

SMILES | tim10-1 inh | tim23-1 inh | NALP3 yeast inh | NALP1 yeast inh | TIM10 inh | V-ATPase pHluor | NALP3 confirm | others
C[C@]12CCC(=O)C=C1CCC1C2CC[C@@]2(C)C1CC[C@]2(C)O (stereo partly drawn) | -26.9 | 29.9 | 32.0 | x | -1.1 | 8.3 | x
CN1CCN(c2ccc(Cl)cc2N)CC1 | -16.5 | -3.8 | 27.0 | 4.6 | -10.8 | 5.3 | x
CCOC(=O)C(O)(c1ccc(N(C)C(=O)c2ccc(Cl)c(Cl)c2)cc1)C(F)(F)F (stereo not drawn) | 13.4 | 12.8 | 10.7 | 34.2 | -15.7 | -2.3 | x
C[C@]12CCC3C(CC[C@H]4C[C@@H](O)CC[C@]34C)C1[C@H]1CN=N[C@H]1[C@@H]2O (stereo partly drawn) | 9.1 | 0.2 | 37.4 | x | -4.7 | 5.8 | x
CC12CCC3C(CC=C4CC(O)CCC43C)C1C/C(=C\N1CCCC1)C2=O (stereo not drawn) | 0.0 | 7.1 | 59.4* | 26.6 | -24.0 | x | 42.6
O=C(Cn1cnc2sc3c(c2c1=O)CCCC3)NCCCC(=O)N1CCC2(CC1)OCCO2 | 6.7 | 13.3 | 3.2 | 7.3 | 3.9 | -1.2 | x
C[C@]12CCC3C(CC[C@H]4C[C@@H](O)CC[C@]34C)C1CCC2=O (stereo partly drawn) | -86.1 | -21.1 | 64.0* | x | -151.5 | -0.2 | 66.2* | Casp1-ASC yeast=62.9*;NALP3 yeast rt=43.6
CCOC(=O)C(O)(c1ccc(N(C)C(=O)COc2ccccc2)cc1)C(F)(F)F (stereo not drawn) | 17.8 | 14.2 | 11.4 | x | -2.1 | 3.1 | x
Cc1ccccc1Cc1c(C)nc2nc(SCC(=O)N3CCC4(CC3)OCCO4)nn2c1C | 15.1 | 13.1 | 17.3 | 2.4 | 7.2 | -0.3 | x
CCC1CN1P(=S)(N1CC1CC)N1CC1CC (stereo not drawn) | x | x | x | x | x | -3.9 | x
CC(=O)OCC(=O)[C@H]1CC[C@H]2[C@@H]3CC[C@H]4C[C@H](O)CC[C@]4(C)[C@H]3C(=O)C[C@]12C | 21.1 | 31.1 | 56.1* | x | -0.6 | 2.9 | 70.7* | Casp1-ASC yeast=52.7*;NALP3 yeast rt=53.4*
C[C@]12CC[C@H](N)CC1=CCC1C2CC[C@@]2(C)C1CC[C@@H]2O (stereo partly drawn) | -9.6 | 3.1 | 55.9* | x | -4.6 | 9.7 | 56.4*
O=c1[nH]c(=O)n(Cc2ccco2)c(O)c1C=NCCCn1ccnc1 | 6.3 | -16.8 | 0.3 | 3.6 | -3.3 | 0.6 | x
C[C@]12CCC(OC(=O)CCC(=O)O)CC1=CCC1C2CC[C@]2(C)C(=O)CCC12 (stereo partly drawn) | 13.7 | 13.3 | 58.5* | 19.3 | -7.3 | 5.3 | 66.0* | Casp1-ASC yeast=56.7*;NALP3 yeast rt=48.1
c1ccc2sc(NC3=NCCN3)nc2c1 | 28.5 | 23.7 | 96.7* | 103.9* | 7.5 | -1.8 | 94.9* | Casp1-ASC yeast=99.3*;NALP3 yeast rt=98.2*
O=c1c2ccccc2nc(/C=C/c2ccccc2O)n1-c1ccccc1O | 24.1 | 8.9 | 21.7 | -0.5 | 5.2 | 1.0 | x
CC12CCC3C(CC=C4CC5(CCC43C)OCCO5)C1CCC2=O (stereo not drawn) | -10.5 | -13.1 | 62.4* | 15.0 | -14.2 | -0.3 | 74.9*
C[C@H]1CC2C3CC=C4C[C@@H](O)CC[C@]4(C)C3CC[C@]2(C)[C@H]1O (stereo partly drawn) | 7.5 | 22.1 | 53.9* | x | 21.5 | -1.9 | 48.4
O=C1NC(=O)C(=Cc2ccc(-c3ccc(S(=O)(=O)N4CCOCC4)cc3)o2)C(=O)N1 | 16.0 | -12.8 | 18.1 | 5.3 | -0.9 | 3.3 | x
C[C@]12CCC3C(CC[C@H]4C[C@@H](O)CC[C@]34C)[C@H]1C=CC2=O (stereo partly drawn) | 16.8 | 36.6 | 55.3* | x | 12.6 | 0.3 | 60.0*
O=C1NC(=O)C(C2CCOC2=O)N1 (stereo not drawn) | x | x | x | x | x | 0.4 | x
CC1=CC2OC3CC4OC(=O)C=CC=CC(=O)OCCC(C)C(O)C(=O)OCC2(CC1)C4(C)C31CO1 (stereo not drawn) | x | x | x | x | x | -10.1 | x
C[C@]12CCC3C(CC[C@H]4C[C@@H](O)CC[C@]34C)C1CC[C@@H]2OC(=O)[C@H](N)CCCCN (stereo partly drawn) | -65.2 | -175.1 | 66.1* | x | -132.1 | -2.2 | 57.3*
CCC(=O)OC1CCC2C3CCC4CC(=O)C=CC4(C)C3CCC12C (stereo not drawn) | x | x | x | x | x | -5.0 | x
CCOC(=O)C1=Nc2ccccc2/C1=C\c1c(O)n(C)c(=O)n(C)c1=O | -25.8 | 36.9 | 53.0* | -4.2 | -8.5 | -0.5 | 44.8
SMILES | tim10-1 inh | tim23-1 inh | NALP3 yeast inh | NALP1 yeast inh | TIM10 inh | V-ATPase pHluor | NALP3 confirm | others
C[C@]12CCC3C(CC[C@H]4C[C@@H](O)CC[C@]34C)C1C[C@@H](Br)[C@H]2O (stereo partly drawn) | -65.7 | -7.1 | 58.3* | x | -80.6 | x | 50.3*
O=[N+]([O-])c1ccc(N2CCCC2)c(F)c1Br | 14.8 | 10.3 | 52.2* | 23.4 | 23.2 | 0.4 | 59.8* | Casp1-ASC yeast=71.5*;NALP3 yeast rt=61.8*
CCC(=NCc1cccnc1)c1c(O)n(C2CCCCC2)c(=O)[nH]c1=O | 32.1 | 16.4 | 6.6 | 10.0 | 13.1 | -0.9 | x
CC1=Nc2ccccc2/C1=C/c1c(O)[nH]c(=O)[nH]c1=O | -10.7 | 1.5 | 12.3 | 1.0 | 0.1 | -2.7 | x
COc1ccc2nc(NC3=NCCN3)sc2c1 | 27.5 | 33.3 | 94.7* | 93.1* | 14.4 | 2.1 | -25.1
C[C@]12CCC3[C@@H](CC[C@@H]4C[C@H](O)CC[C@]34C)[C@@H]1CCC2=O (stereo partly drawn) | 30.5 | 43.8 | 66.6* | x | 9.9 | -0.2 | 61.5* | Casp1-ASC yeast=70.6*;NALP3 yeast rt=60.6*
Cc1ccc(Cl)cc1N1CCN(CCN)CC1 | 8.8 | -2.6 | 58.7* | 5.4 | -9.7 | -0.3 | 56.9* | Casp1-ASC yeast=58.4*;NALP3 yeast rt=67.0*
C[C@]12CC[C@H](O)C[C@@H]1CC[C@@H]1[C@@H]2CC[C@]2(C)C(=O)CC[C@@H]12 | -59.6 | -25.3 | 66.8* | 26.8 | -203.2 | 0.2 | 61.9* | Casp1-ASC yeast=62.0*;NALP3 yeast rt=41.5
O=Cc1cn(Cc2cccc(F)c2)c2ccccc12 | 11.8 | 14.9 | 32.8 | 26.4 | -7.7 | 1.6 | x
C[C@]1(O)CCC2C3CC[C@H]4C[C@@H](OC(=O)CNC(=O)CN)CC[C@]4(C)C3CC[C@@]21C (stereo partly drawn) | -116.6 | -35.7 | 56.5* | x | -46.9 | -0.6 | 70.8*
C[C@]12CCC(=O)C=C1CCC1C2CC[C@@]2(C)C1CC[C@@H]2O (stereo partly drawn) | -33.5 | 22.4 | 52.9* | x | -27.5 | 0.6 | 60.4*
